Source: PubChem (National Center for Advancing Translational Sciences (NCATS))
Sampled rows, rich in hits. Any-hit rate of the full collection: about 12%.
Shiga toxin inh = A qHTS for Small Molecule Inhibitors of Shiga Toxin. inhibition, % at 38.7 µM. Vero cells, Shiga toxin protein synthesis inhibition reporter. 9.2% of 290,000 active; in the data active = inhibition mostly above about 28%, no sharp cut-off; inactive = mostly below about 43%
Cycloheximide cs = Cycloheximide Counterscreen for Small Molecule Inhibitors of Shiga Toxin; cell reporter, cycloheximide protein synthesis inhibition counterscreen; max response, %; 12% of 300,000 active; in the data active = max response mostly above about 13%, no sharp cut-off; inactive = mostly below about 14%; note: read at 38.3 µM for the half of the compounds with a filed dose
FMDV antiviral = High Throughput Screening for Foot and Mouth Disease Virus Antivirals. AID 1159524, 2015. Potency, µM (highest dose often 57.9 µM), hits mostly inhibitors. 1.2% of 410,000 active. FMDV antiviral cell-based qHTS; calls by dose curve; tested in HEK293T cells; note: read-out not given here; nearly all actives have a fitted effect of over 45% in size
Sm TGR inh = qHTS Assay for the Inhibitors of Schistosoma Mansoni Peroxiredoxins; Schistosoma mansoni thioredoxin glutathione reductase (TGR), Q962Y6; purified TGR, DTNB reduction, TNB absorbance 405 nm; Potency, µM (series often up to 114 µM), actives largely listed as inhibitors; 3% of 360,000 active; active = well fitted inhibition curve with a large enough effect; inconclusive = small, poorly fitted or top-dose-only effect; inactive = no such curve, though single readings can be large or run the other way; note: nearly all actives have a fitted effect of over 60% in size
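First, TGR (20 nM dispensed) and NADPH were mixed with compound. Second, a 15 min room-temperature incubation followed. Third, further NADPH and then DTNB were added to start the reaction. Finally, TNB absorbance was monitored kinetically.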
Large screens that a line does not name were inactive; ! = not active in a repeat.

CCOC(=O)Cc1ccc(NC(=O)NCc2c(-n3cccc3)sc3c2CCCC3)cc1	none (no result: Shiga toxin inh, Cycloheximide cs)
CN(C)S(=O)(=O)c1cccc(NC(=O)c2ccc(COc3ccccc3)cc2)c1	FMDV antiviral 25µM
Cc1cc(NC(=O)c2cccc(Oc3ccccc3)c2)n[nH]1	Shiga toxin inh 91, Cycloheximide cs 29
COc1ccc(-c2cccc(NS(=O)(=O)c3cccs3)c2)nn1	none (no result: Shiga toxin inh, Cycloheximide cs)
Cc1ccc(-n2ccn(CC(=O)NCCc3ccccc3)c(=O)c2=O)cc1C	Cycloheximide cs 33
COc1cccc(C(=O)N/N=C(\C)c2ccc(NC(=O)Cc3ccccc3)cc2)c1OC	Cycloheximide cs 18.4
S=C(Nc1ccccc1Cl)N1CCC(c2ccccc2)C1 (stereo unspecified)	Shiga toxin inh 130.9, Cycloheximide cs 44.3
C=CCn1c(SCC(=O)Nc2ccccc2F)nc2ccccc2c1=O	Sm TGR inh 79.4µM
O=c1oc2ccccc2c(N2CCN(c3ccccc3F)CC2)c1CN1CCCC1	none (no result: Shiga toxin inh, Cycloheximide cs)
CCn1c(C)cc(/C=C2\NC(=O)N(CC(=O)Nc3ccc(F)cc3)C2=O)c1C	none (no result: Sm TGR inh)
COc1ccc(S(=O)(=O)c2c(SC)nn(CC(=O)Nc3ccc(C)c(Cl)c3)c2N)cc1	none (no result: Shiga toxin inh, Cycloheximide cs)
CCOC(=O)c1ccc(NC(=O)Nc2ccc(F)cc2)cc1	Cycloheximide cs 21
O=C(CSc1nc(N2CCCCC2)nc(N2CCCCC2)n1)c1ccccc1	none
CCOC(=O)c1[nH]c(C)c(C(=O)Nc2ccc(C)c(C)c2)c1C	Cycloheximide cs 15
Cc1csc(NC(=O)c2ccc3nc[nH]c3c2)n1	Cycloheximide cs 52
NC(=O)c1ccccc1OCC(=O)Nc1ccc2c(c1)OCCO2	none (no result: Shiga toxin inh, Cycloheximide cs)
CCCn1c(SCc2nc(-c3ccc(OC)cc3OC)no2)nnc1-c1ccc(Cl)cc1	none (no result: Shiga toxin inh, Cycloheximide cs)
Cc1nnc(NC(=O)c2cc(-c3ccncc3)nc3c(C)cccc23)s1	Shiga toxin inh 32.2, Cycloheximide cs 36.0
O=C(c1ccc(COc2ccccc2Br)o1)N1CCCCCC1	Shiga toxin inh 31.6, Cycloheximide cs 26.4, Sm TGR inh inconclusive
C=CCc1c(C)nc(SC)nc1Nc1ccc(C(C)=O)cc1	Shiga toxin inh 82, Cycloheximide cs 46, Sm TGR inh inconclusive
Cn1c(N=Nc2ccc(N3CCOCC3)cc2)[n+](C)c2ccccc21	Shiga toxin inh 94.2, Cycloheximide cs 47.8 (no result: Sm TGR inh)
CCOC(=O)c1ccc(NC(=O)c2ccc(OC(C)C)c(OC)c2)cc1	FMDV antiviral 39.8µM
CC(C)(C)c1cc(C(=O)N2CCc3ccccc32)ccn1	Shiga toxin inh 40
Cc1cc(CNC(=O)COc2ccc(F)cc2)c2ccccc2n1	FMDV antiviral inconclusive
COCCCn1c(=N)c(S(=O)(=O)c2ccccc2)cc2c(=O)n3cccc(C)c3nc21	none (no result: Shiga toxin inh, Cycloheximide cs)
CC1=C(C(=O)Nc2ccc(Cl)cc2)C(C(C)C)n2nc(SCc3cccc(C)c3)nc2N1 (stereo unspecified)	none (no result: Shiga toxin inh, Cycloheximide cs)
CCC(C(=O)OCC(=O)C1(O)CCC2C3CCC4=CC(=O)CCC4(C)C3C(O)CC21C)C(C)C (stereo unspecified)	FMDV antiviral 20µM (no result: Shiga toxin inh, Cycloheximide cs, Sm TGR inh)
N#Cc1ccc(COc2cccc3cccnc23)cc1	Shiga toxin inh 36, Cycloheximide cs 25
CCOC(=O)Cc1csc(SCC(=O)c2c(N)n(CC(C)C)c(=O)n(C)c2=O)n1	FMDV antiviral 11.2µM
CC(=O)c1cccc(CN2CCN(Cc3ccc(F)cc3)C(CCO)C2)c1 (stereo unspecified)	Sm TGR inh 45µM
c1ccc(N2CCN(c3ncccn3)CC2)cc1	Cycloheximide cs 22
Cc1csc(NC(=O)c2ccoc2C)n1	Shiga toxin inh 64, Cycloheximide cs 49
COc1ccc(OC)c(NC(=O)[C@@]2(CC(=O)O)CC(/C=C/c3ccccc3)=NO2)c1	Sm TGR inh inconclusive
Cc1ccc(CNC(=O)c2cnn(-c3cccc(C)c3)c2C2CCN(C(=O)OC(C)(C)C)CC2)cc1	FMDV antiviral inconclusive (no result: Shiga toxin inh, Cycloheximide cs)
NS(=O)(=O)c1ccc(NC(=O)CSc2ccccn2)cc1	none
Cc1cccn2c1nc(=S)n2C(=O)c1ccco1	Shiga toxin inh 82, Cycloheximide cs 43
Cc1ccc(NC(=O)N2CCc3ccccc3C2)c(C)c1	Shiga toxin inh 64.9, Cycloheximide cs 42.1
N#C/C(=C\c1ccc(OCc2ccc(F)cc2)cc1)C(=O)Nc1cccc(C(=O)O)c1	none
CCOC(=O)c1c(C)c(-c2ccccc2)n(CC(=O)NC2CCCCCC2)c1C	Sm TGR inh inconclusive (no result: Shiga toxin inh, Cycloheximide cs)
Cc1ccc(C)c(NC(=S)NNC(=O)c2csc3c2CCCC3)c1	none
CN(c1ccccc1)S(=O)(=O)c1ccc(C(=O)Nc2ccncc2)cc1	FMDV antiviral inconclusive (no result: Shiga toxin inh, Cycloheximide cs)
O=C(O)c1ccc(N=Nc2c(O)[nH]c3ccccc23)cc1	Shiga toxin inh 56, Cycloheximide cs 39, FMDV antiviral inconclusive
CCOc1cc(/C=C(\C#N)C(=O)Nc2cccc(C(=O)O)c2)cc(Br)c1OC(=O)c1ccc(OC)cc1	Shiga toxin inh 31
Cc1ccc(C)c(N2CCN(C(=O)c3cc4c(=O)n(Cc5cccs5)ccc4nc3C)CC2)c1	none (no result: Shiga toxin inh, Cycloheximide cs)
NC(=O)c1oc2ccccc2c1NC(=O)c1ccc([N+](=O)[O-])o1	Shiga toxin inh 28
COc1cccc(C(=O)N=c2sc3c(C)ccc(OC)c3n2C)c1	Shiga toxin inh 49, Cycloheximide cs 45
COc1cc(C)ccc1NC(=O)Cc1csc(NC(=O)Nc2ccccc2OC)n1	FMDV antiviral inconclusive (no result: Shiga toxin inh, Cycloheximide cs)
Cc1ccc(C(=O)OCC(=O)c2c[nH]c3ccccc23)cc1NC(=O)c1ccco1	Cycloheximide cs 19.0
COC(=O)N1CCN(c2ccc(OC)cc2)CC1	Cycloheximide cs 9.4
CC1=C(c2ccc(C)cc2)S(=O)(=O)NC1=NCCCN1CCN(c2ccccc2F)CC1	none (no result: Shiga toxin inh, Cycloheximide cs)
COc1ccc(C2OC34CCCCC3C(C#N)(C#N)C2(C#N)C(=N)O4)cc1 (stereo unspecified)	Sm TGR inh 40µM
Cc1ccc(NC(=O)c2scc3c2CCCC3)cc1	Shiga toxin inh 73, Cycloheximide cs 54
CC1C(=O)N2CCCc3cc(S(=O)(=O)Nc4ccc(Br)cc4F)cc1c32 (stereo unspecified)	none (no result: Shiga toxin inh, Cycloheximide cs)
O=C(Nc1ncc(Cl)cn1)c1cccs1	Shiga toxin inh 59, Cycloheximide cs 45
O=C(Nc1ccc(NC(=O)C2CCCCC2)nc1)c1ccco1	Shiga toxin inh 66.2, Cycloheximide cs 52.5
CCOCCCNC(=O)C(c1ccccc1)N(Cc1cccs1)C(=O)c1ccc(NC(C)=O)cc1 (stereo unspecified)	none (no result: Shiga toxin inh, Cycloheximide cs)
Cc1cc(C)cc(NC(=O)c2ccc3c(c2)nnn3C2CCCC2)c1	FMDV antiviral inconclusive (no result: Shiga toxin inh, Cycloheximide cs)
Cc1ccc(-n2c(C)cc(/C=N/NC(N)=S)c2C)cc1	Cycloheximide cs 19
Fc1ccccc1-c1nc(-c2ccncc2)no1	Shiga toxin inh 41, Cycloheximide cs 24
CS/C(=C\[N+](=O)[O-])Nc1ccccc1	Sm TGR inh 0.25µM
Cn1cncc1C#Cc1ccc2cc(CCO)oc(=O)c2c1	Sm TGR inh 11µM (no result: Shiga toxin inh, Cycloheximide cs)
COc1ccc([N+](=O)[O-])cc1NC(=O)Nc1ccccc1	none
COc1cccc(-c2cc(C(=O)NC3CC3)c3ccccc3n2)c1	FMDV antiviral inconclusive
COc1ccc(-c2nc3scc(CCNS(=O)(=O)c4ccc(C)cc4)n3n2)cc1	none (no result: Shiga toxin inh, Cycloheximide cs)
